Screening results deposited in PubChem by National Center for Advancing Translational Sciences (NCATS).
NPC1 prom act: activators of NPC1 promoter | 2.4% of 320,000 active | Huh7 NPC1 promoter luciferase reporter, 24 h | Potency, µM (highest dose often 9.22 µM), usual class: activators | AID 485313; also: nearly all actives have a fitted effect of over 60% in size
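Huh7 reporter cells (NPC1 promoter driving luciferase) are dosed with compound for 24 h at 37 °C, 5% CO2; luciferase detection reagent is then added and luminescence measured after 10 min at ambient temperature.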
FLuc modulator: counter-screen for miR-21 project: firefly luciferase inhibitors or activators | P08659 | purified FLuc, Km substrates, luminescence inhibition | Potency, µM (doses to about 57.5 µM), actives largely listed as inhibitors | 6.9% of 360,000 active; also: nearly all actives have a fitted effect of over 55% in size
Target sequence (P08659 whole entry, looked up): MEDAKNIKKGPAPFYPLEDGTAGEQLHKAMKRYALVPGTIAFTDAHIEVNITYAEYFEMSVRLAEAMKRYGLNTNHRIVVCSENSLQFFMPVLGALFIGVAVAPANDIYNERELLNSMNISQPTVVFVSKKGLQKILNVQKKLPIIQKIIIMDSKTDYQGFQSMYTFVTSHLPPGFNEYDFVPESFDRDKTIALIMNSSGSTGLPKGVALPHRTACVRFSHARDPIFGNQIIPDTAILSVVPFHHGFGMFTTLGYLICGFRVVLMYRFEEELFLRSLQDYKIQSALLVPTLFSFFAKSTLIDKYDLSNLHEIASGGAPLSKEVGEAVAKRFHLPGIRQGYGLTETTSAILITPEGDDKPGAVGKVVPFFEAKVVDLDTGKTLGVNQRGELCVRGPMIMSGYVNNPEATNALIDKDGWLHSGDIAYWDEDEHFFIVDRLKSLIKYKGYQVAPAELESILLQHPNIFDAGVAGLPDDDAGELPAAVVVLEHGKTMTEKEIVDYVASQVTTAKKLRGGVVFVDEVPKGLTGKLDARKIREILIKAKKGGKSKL
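Biochemical qHTS of compounds, final roughly 60 µM downward over six points, against 10 nM purified firefly luciferase using Km concentrations of substrates (10 uM D-luciferin, 10 uM ATP) in Tris acetate pH 7.5 buffer; luminescence output.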
Rab9 prom act: activates the Rab9 promoter. Huh7 Rab9 promoter-luciferase reporter, luminescence, 24 h. Potency, µM (titrated, usually from 9.22 µM), most hits filed as activators. 2.8% of 320,000 active. AID 485297; also: nearly all actives have a fitted effect of over 60% in size
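Measured in stably transfected Huh7 cells bearing a Rab9 promoter–luciferase construct: 24 h compound treatment at 37 °C, followed by luminescence detection.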
SMN2 splice enh: increases expression of the SMN2 splice variant | Potency, µM (highest dose often 46.1 µM), actives largely listed as activators | HEK293 SMN2-luciferase splicing reporter, luminescence, 30-36 h | 2.8% of 210,000 active; also: nearly all actives have a fitted effect of over 55% in size
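qHTS luciferase splicing reporter: luminescence rises when SMN2 exon 7 is included in transfected HEK293 cells. Compound exposure lasted 30-36 h at 37C, with 4.5 mM final sodium butyrate as control, followed by a ONE-Glo read.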
KinaseGlo FLuc: Kinase-Glo luciferase inhibition (counter-screen). Potency, µM (highest dose often 38.3 µM), hits mostly inhibitors. 0.28% of 200,000 active. Kinase-Glo luciferase, ATP luminescence, 8 min. AID 1379; also: nearly all actives have a fitted effect of over 60% in size
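Kinase-Glo luciferase light output from ATP and luciferin was measured with 10 uM ATP, within the enzyme's linear range. Buffer: 50 mM imidazole pH 7.2, 50 mM KCl, 7 mM MgCl2, 0.01% Tween 20, 0.05% BSA; luminescence read after 8 min at ambient temperature.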
A number is an active result; - = inactive; ? = inconclusive; . = no result given; [ ] = dose if it differs, or a comment. Shown are actives, neighbours in structure and some others; about 7.3% of the full set was active somewhere. Calls follow the shape of the dose curve; as a rule, active = well fitted curve in the direction sought with a large enough effect; inconclusive = small, poorly fitted or top-dose-only effect, or another doubt; inactive = no such curve, though single readings can be large; an effect the other way counts as inactive or inconclusive.

SMILES | NPC1 prom act | FLuc modulator | Rab9 prom act | SMN2 splice enh | KinaseGlo FLuc
CCCn1c(CCC(=O)Nc2ccc(OCC)cc2)nc2cccnc21 | . | - | . | - | .
CSCC[C@@H](C(=O)Nc1ccc2c(c1)OCCO2)N1Cc2ccccc2C1=O | - | 19µM | - | - | -
Fc1ccc(CSc2ccc(-c3ccco3)nn2)cc1 | 3.2µM | 4.8µM | 3.2µM | 22µM | -
CCn1cc(C(=O)OCC(=O)Nc2ccc(C)c(Cl)c2)c(=O)c2ccc(C)nc21 | . | - | . | - | .
C/C(=N\NC(=O)c1cccs1)c1ccc2c(c1)OCO2 | ? | ? | ? | ? | -
CCOc1ccc(-c2cc(CCCC(=O)NCCc3ccc(OCC)c(OCC)c3)no2)cc1 | . | 9.53µM | . | - | .
COC(=O)c1nnc(N[C@@H](Cc2c[nH]c3ccccc23)C(=O)OC)nc1C(=O)OC | . | . | . | - | -
CC1CCN(c2ccc(-c3cccc(NC(=O)c4ccco4)c3)nn2)CC1 | 1.3µM | 0.15µM | 1µM | . | .
CCOC(=O)c1ccc(NC(=O)Oc2cc(C)c(Cl)cc2C(C)C)cc1 | - | - | 4.5µM | . | .
CC(=O)Nc1ccc(Nc2nc3ccc(Cl)cc3n3cnnc23)cc1 | . | - | . | - | .
Cc1cc(N2CCCC2)ccc1/C=C1/C(=O)N(C)C(=S)N1C | - | - | - | - | -
CCOc1cc(/C=N/N2C(=O)NC3(CCCCC3)C2=O)cc(Br)c1O | - | - | - | - | -
COc1cccc(NC(=O)CCNS(=O)(=O)c2ccc3c(c2)CCCC(=O)N3)c1 | . | - | . | . | .
O=C(NCc1cccc(F)c1)c1ccc(NC(=O)c2nsc3ccccc23)cc1 | . | 4.8µM | . | . | .
CN(C)c1ccc(CN(CC2CCCO2)C(=O)COc2ccccc2Cl)cc1 (centres undefined) | . | - | . | - | .
COc1ccc(/C=N/Nc2ncnc3sc(C)c(C)c23)cc1 | - | 19µM | - | - | -
CCOc1ccc(NC(=O)Cn2nnc(-c3ccc(C(N)=O)cc3)n2)cc1S(=O)(=O)N1CCCC1 | - | 6.7µM | - | . | .
O=C(CSc1nnnn1-c1ccccc1)NC(=O)Nc1ccc2c(c1)OCCO2 | ? | 19µM | ? | ? | -
CCOCCCn1c(=N)c(C(=O)NC2CCCC2)cc2c(=O)n3cccc(C)c3nc21 | . | - | . | - | .
COc1ccc(C(=O)O/N=C(\N)c2cccc(C)c2)cc1OC | ? | 21µM | ? | . | .
NS(=O)(=O)c1cccc(NC(=O)CN2CCc3ccccc32)c1 | - | - | - | - | -
Nc1c(C(=O)Nc2ccc3c(c2)OCCO3)nnn1Cc1ccc(Br)cc1 | 1.6µM | ? | 1.1µM | . | .
Fc1ccccc1/C=N/Nc1nn[nH]n1 | - | - | - | - | -
N/C(=N\OC(=O)CC1CCCCC1)c1ccccn1 | - | 0.6µM | - | - | -
O=c1c(-c2nc3ccccc3s2)cccn1Cc1ccccc1 | 1.8µM | 2.7µM | 2.2µM | ? | -
SMILES | NPC1 prom act | FLuc modulator | Rab9 prom act | SMN2 splice enh | KinaseGlo FLuc
O=C(CCCn1c(=O)c2cccn2c2ccccc21)NCCc1ccc(Cl)cc1 | . | 3.8µM | . | . | .
CC(=O)c1sc(N/N=C\c2cccc(Br)c2)nc1C | - | 11µM | - | ? | -
Cc1ccc(NC(=O)CCCN2C(=O)COc3ccc(C)cc32)c(C)c1 | . | - | . | - | .
COc1cc(C(=O)O/N=C(\N)c2cccc([N+](=O)[O-])c2)cc(OC)c1OC | - | - | - | . | .
COC(=O)[C@@H](NC(=O)O[C@@H]1C(=O)c2cc(OC)ccc2O[C@H]1c1ccc(OC)c(Br)c1)C(C)C | . | . | . | - | -
Cc1c(NC(=O)c2ccc(OC(C)C)cc2)cccc1-c1nc2ncccc2o1 | . | ? | . | - | .
O=C(NC(=S)Nc1ccccc1)c1ccc(Br)o1 | ? | 13.5µM | ? | 22.4µM | -
COc1cccc(C(=O)N2CCC(N3CCN(Cc4ccc(F)cc4)C(=O)C3=O)CC2)c1 | . | - | . | . | .
COC(=O)c1cc(Cl)c(NC(=O)/C=C/c2ccc(Cl)cc2Cl)cc1OC | - | - | - | - | -
O=C(O)c1cc(N=Cc2c(O)c3ccccc3oc2=O)ccc1O | - | 7.6µM | - | . | .
c1ccc2nc(-c3nc4ccccc4[nH]3)ccc2c1 | 2.8µM | 0.3µM | 0.63µM | 0.4µM | 8.9µM
O=C(CN1C(=O)c2ccccc2S1(=O)=O)c1ccccc1F | ? | 11µM | ? | . | .
CCC1CCCCN1C(=O)c1ccc2nc(Cc3ccc(OC)cc3)oc2c1 (centres undefined) | ? | 19µM | 3.5µM | . | .
COc1ccc(/C=N/NC(=O)c2ccc(-c3ccccc3)cc2)cc1O | - | ? | - | - | -
Cc1ccc(CNC(=O)CSc2nc3c(sc4ccccc43)c(=O)n2CCCC(=O)NCCO)cc1 | . | ? | . | - | .
Cc1cccc(/C=N/NC(=O)c2cccc(NC(=O)c3ccccc3)c2)n1 | - | 11µM | - | . | .
COc1ccc(NC(=O)c2ccccc2)cc1 | 3.5µM | ? | 1.8µM | . | .
Nc1nc2ccc(O)cc2s1 | - | - | - | - | -
Cc1ccc(Cn2c(SCc3ccc(C(=O)O)cc3)nc3cccnc32)cc1 | . | 16.9µM | . | - | .
CCOC(=O)c1ccc2c(c1)[nH]c(=S)n2CC | - | 19µM | ? | . | -
O=C(O)[C@@H](c1ccccc1)[C@@H](C(=O)O)c1ccccc1 | . | . | . | -[9.22 µM] | -[7.66 µM]
FC(c1nc2ccccc2[nH]1)C(F)(F)F (centres undefined) | - | - | - | . | -
COc1ccc(CNC(=O)C(=O)NCC(c2cccs2)S(=O)(=O)c2cccs2)cc1 (centres undefined) | . | - | . | . | .
N/C(=N\OC(=O)c1ccc(Cl)c([N+](=O)[O-])c1)c1ccccn1 | - | ? | - | . | .
O=C(OCC(=O)c1ccccc1Br)c1ccncc1 | - | 11µM | - | - | -
SMILES | NPC1 prom act | FLuc modulator | Rab9 prom act | SMN2 splice enh | KinaseGlo FLuc
O=C(N/N=C/C(Br)=C/c1ccccc1)NC1CCCCC1 | - | ? | - | - | -
CCOc1ccc(/C=N/Nc2cc(C)nc(N3CCOCC3)n2)cc1 | - | 1.3µM | - | . | .
CCOc1ccc2nc(SCC(=O)Nc3cccc(S(=O)(=O)NC4=NCCCCC4)c3)[nH]c2c1 | - | 21µM | - | - | -
CCS(=O)(=O)N1CCC(n2c(C(F)(F)F)nc3cccnc32)CC1 | . | - | . | . | .
COc1ccc(-c2csc(NC(=O)Cc3ccccc3F)n2)cc1OC | - | ? | - | . | .
CCn1c(C)cc(/C=C2/SC(=S)N(CC(=O)O)C2=O)c1C | - | 2.7µM | - | - | -
COc1ccc2nc(N(Cc3cccnc3)C(=O)CCc3ccccc3)sc2c1 | . | - | . | . | .
Cc1ccc2c(=O)cc(C(=O)Nc3sc4c(c3C(=O)NCc3ccccc3)CCCC4)oc2c1C | . | - | . | - | .
COc1ccc(OCc2nc(N)nc(Nc3ccccc3)n2)cc1 | - | ? | - | - | -
N#CC1=C2SCN(c3ccccc3)CN2C(=O)CC1c1c(Cl)cccc1Cl (centres undefined) | - | 11µM | - | - | -
CCOc1ccc(N/C=C/C(=O)c2ccc(OC)cc2)cc1 | ? | 1.2µM | ? | . | .
Cc1cccc(N(C)C(=O)C2CCN(S(=O)(=O)c3cccc4nonc34)CC2)c1 | . | - | . | . | .
COc1ccc(-c2nc(SCC(=O)Nc3ccc4c(c3)OCO4)c(-c3ccccc3)[nH]2)cc1 | . | - | . | - | .
